Test results from PubChem BioAssay (NCATS).
Results filed as inconclusive are left out. A call without a number means that no potency is given here. Activity calls are given as the source filed them. The call rests on the fitted dose curve; in most records, active means well fitted inhibition curve with a large enough effect; inconclusive means small, poorly fitted or top-dose-only effect; inactive means flat fitted curve, though single readings scatter.

What follows are compounds tested on Zika virus NS2B-NS3 protease (assay: Primary screen GU AMC qHTS for Zika virus inhibitors (AID 1347154; further: nearly all actives have a fitted effect of over 70% in size)). Conditions: Zika NS2B-NS3 unlinked protease, AMC fluorogenic substrate; series mostly up to 54.1 µM.
Procedure, shortened: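 Unlinked Zika NS2B hydrophilic domain/NS3 protease domain noncovalent complex (25 nM final) in 10 mM Tris-HCl pH 8.0, 0.01% Tween 20, with AMC peptide substrate. Fluorescence (ex 340, em 450 nm) change over 15 min, room temperature; percent inhibition fitted to 4-parameter Hill equation.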
Potency means the concentration at half of the fitted maximal effect.

SMILES	Potency
O=C(O)[C@@H](O)[C@H](O)[C@H](O)[C@@H](O)C(=O)O	inactive
CC(C)OP(=O)(CP(=O)(OC(C)C)OC(C)C)OC(C)C	inactive
CC(=O)N(CC(=O)N(C)C)c1ccccc1	inactive
OC[C@]1(O)OC[C@@H](O)[C@H](O)[C@@H]1O	inactive
Cn1c(=O)c2c(ncn2CC(=O)O)n(C)c1=O	inactive
CCCC(=O)Nc1ccc(O)c(C(C)=O)c1	inactive
NS(=O)(=O)c1ccc(N2CCCCS2(=O)=O)cc1	inactive
C[N+]1(C)CCC(OC(=O)C(O)(c2ccccc2)C2CCCC2)C1 (centres undefined)	inactive
CO[C@@]1(NC(=O)CSC[C@@H](N)C(=O)O)C(=O)N2C(C(=O)O)=C(CSc3nnnn3C)CS[C@@H]21	inactive
CCOC(=O)NNc1nncc2ccccc12	inactive
CC(C)C[C@@H]1[C@H](c2ccccc2)OC(=O)N1CCCN1CCCCCC1	inactive
O=C(O)c1ccccc1S	inactive
Cc1cc(O)c(C)c(C)c1O	inactive
CC(C)(c1ccc(O)cc1)c1ccc(O)cc1	inactive
CCOCCn1c(C2CCN(CCc3ccc(C(C)(C)C(=O)O)cc3)CC2)nc2ccccc21	inactive
CC(=O)N[C@@H](CCC(N)=O)C(=O)O	inactive
Nc1ccc(C(=O)OCC(O)CO)cc1 (centres undefined)	inactive
C[C@@H]1C[C@H]2[C@@H]3CCC4=CC(=O)C=C[C@]4(C)[C@@]3(F)[C@@H](O)C[C@]2(C)[C@@]1(O)C(=O)COC(=O)c1ccncc1	inactive
O=C(c1cc(O)c(O)c(O)c1)c1ccc(O)c(O)c1O	891 nM (active)
